Results taken from PubChem BioAssay AID1259399 (Fisher Drug Discovery Resource Center, 2018).
Out of some 160,000 compounds screened, about 240 (0.15%) were called active. The full list was thinned out, with actives kept by preference. Unmarked numbers belong to inactive results. Cut-off read from the data, not from the text of the source: active = inhibition above about 40%; inactive = the rest.

What follows are molecules tested against Cyclic GMP-AMP synthase (Mus musculus) (UniProt Q8C6L5) (assay: cyclic GMP-AMP synthase inhibitors, mouse, primary biochemical chemiluminescence (AID 1259399;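 note: 0% = negative control wells and 100% = reference inhibitor with no enzyme activity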)). Conditions: recombinant cGAS, Kinase-Glo ATP depletion luminescence; at 12.5 µM; stronger effect = higher value.
Cyclic GMP-AMP synthase (Mus musculus), sequence (Q8C6L5 whole entry, looked up): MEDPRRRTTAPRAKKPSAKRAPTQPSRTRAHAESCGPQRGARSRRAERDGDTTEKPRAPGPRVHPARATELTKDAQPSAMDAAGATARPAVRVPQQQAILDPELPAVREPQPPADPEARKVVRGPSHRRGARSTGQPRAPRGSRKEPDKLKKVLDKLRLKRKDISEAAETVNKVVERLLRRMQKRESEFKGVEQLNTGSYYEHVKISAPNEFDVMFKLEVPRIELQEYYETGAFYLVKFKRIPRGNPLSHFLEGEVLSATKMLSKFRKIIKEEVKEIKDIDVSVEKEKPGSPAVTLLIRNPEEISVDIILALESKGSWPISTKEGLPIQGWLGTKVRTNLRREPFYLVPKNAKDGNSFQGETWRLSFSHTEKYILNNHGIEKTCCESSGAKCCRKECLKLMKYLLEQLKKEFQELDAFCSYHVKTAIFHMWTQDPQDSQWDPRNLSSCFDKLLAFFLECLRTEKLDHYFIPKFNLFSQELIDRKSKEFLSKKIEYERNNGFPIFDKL

SMILES	inhibition
Cc1nc(N2CCOCC2)ncc1-c1cc(=O)[nH]c(N2CCc3ccccc3C2)n1	-6.34%
NC(=O)c1cncc(-n2ccnc2-c2ccccc2)c1	-8.08%
CC(C)OCCNC(=O)c1ccc(-c2cc(-c3ccccc3)n[nH]2)cc1	-2.09%
CN(C)c1ccc(/C=C/C=C2/SC(N)=NC2=O)cc1	-4.74%
Cc1ccc2nc(-c3ccccc3F)c(NC(C)(C)CC(C)(C)C)n2c1	-1.73%
CCn1c(=O)c(C(=O)NCC2CCCO2)nn(-c2ccccc2F)c1=O (stereo not given)	-8.2%
COCCCN(CC(=O)N1CCc2sccc2C1c1ccc(C)cc1)C(=O)c1ccc(C)c([N+](=O)[O-])c1 (stereo not given)	-4.86%
CCOC(=O)C1(Cc2ccc(OC)cc2)CCN(C(=O)C2CCCC2)CC1	-2.47%
C=C(C)CN(CC)C(=O)c1ccc(-c2ccc(OC)c(OC)c2OC)s1	-8.29%
COc1cc([N+](=O)[O-])ccc1NC(=O)C(C)Nc1ccc2nc(C)sc2c1 (stereo not given)	-7.43%
CC(C)(C)c1ccc(C2SCC(=O)N2CCC(=O)O)cc1 (stereo not given)	-3.76%
CC(C)(C)S(=O)(=O)c1ccc(N2CCN(c3ccc(Cl)cc3)CC2)nn1	-8.96%
Cc1ccccc1N(CCCN1C(=O)c2cccc3cccc(c23)C1=O)C(=O)c1ccc([N+](=O)[O-])cc1	2.98%
O=C(N1CC[C@@H](O)C1)C1(c2cccc(Br)c2)CC1	-0.654%
COc1ccccc1C1=NOC(CN(Cc2ccccc2Cl)C(=O)C2CCC2)C1 (stereo not given)	-4.91%
N#Cc1ccc(-c2ccccc2)nc1SC(C(=O)O)c1ccccc1 (stereo not given)	-4.77%
COc1cc(C=C2N=C(C(C)(C)C)OC2=O)ccc1OC(F)F	1.97%
COc1ccccc1NC(=O)c1ccc(-n2nc(-c3ccc(Cl)cc3)cc2N)cc1	-3.87%
CCOC(=O)c1ccccc1NC(=O)CSc1nnc(C)c2cnn(-c3ccccc3OC)c12	-1.28%
C/C(=N/OC(=O)C1CC1(c1ccccc1)c1ccccc1)c1ccccc1 (stereo not given)	-5.77%
COc1ccc(C(=O)N(Cc2ccc(F)cc2)Cc2cc(NC(=O)c3ccco3)ccc2N(C)C)cc1	-0.342%
Cc1ccc(C)c(NC(=O)Cn2nc3c(=O)n(-c4ccc(Br)cc4)ccn3c2=O)c1	-5.88%

SMILES	inhibition
O=C(Nc1ccc(-c2ccccc2)cc1)N[C@@H](Cc1ccccc1)C(=O)N1CCC(C(=O)N2CCOCC2)CC1	1.19%
O=C(COc1ccc(Cl)cc1)Nc1c(-c2cccc(F)c2)nc2ccccn12	-8.5%
CCCC1(C2CCN(C(=O)[C@H]3C[C@@H]4C=C[C@H]3C4)CC2)NC(=O)N(CCc2cccs2)C1=O (stereo not given in full)	-8.91%
CCOc1ccccc1NC(=O)CC(=O)N1[C@H](C)CCC[C@@H]1C	-17.8%
CN(C)CCNc1cc(C(C)(C)C)nc2c(-c3ccc(Cl)cc3)cnn12	-0.291%
CC1=C(C(=O)OCC(C)C)C23C(=O)c4ccccc4C2(OC(=N)C3C#N)O1 (stereo not given)	-3.99%
CC(C)CN(Cc1ccc(OS(=O)(=O)c2ccc(F)cc2)cc1)S(=O)(=O)c1ccc(Cl)cc1	-3.83%
COc1ccc(C)cc1S(=O)(=O)Nc1ccccc1C(=O)NCc1cccc(Cl)c1	-4.63%
CC(Nc1ccc([N+](=O)[O-])cc1S(=O)(=O)N1CCOCC1)c1ccc(F)cc1F (stereo not given)	-8.24%
C=CCN1C(=O)C2(CC(=O)N(CCc3cccc(OC)c3)C2=O)c2cc(OC)ccc21 (stereo not given)	-2.01%
COCCCN(CC(=O)N1CCc2sccc2C1COc1ccc(Cl)c(C)c1)C(=O)c1cccc(OC)c1 (stereo not given)	-4.66%
O=C(c1ccccc1Br)N1CCc2nc(-c3ccccc3)nc(N3CCCCC3)c2C1	-6.08%
CC(C)c1nnsc1C(=O)N1CCC2(CC1)C(=O)NCCN2C	-8.76%
CCOC(=O)c1cc(-c2ccc(N3CCN(C(=O)COCc4ccccc4)CC3)cc2)n(-c2ccccc2Cl)n1	-7.07%
Cc1nc(C2(NCc3csc(-c4ccoc4)n3)CCCC2)no1	-13.3%
O=C(c1ccc(F)cc1F)N1CCC(c2nc(-c3ccc4c(c3)OCO4)no2)CC1	-1.48%
O=C1NC2(CCN(Cc3ccccc3[N+](=O)[O-])CC2)Nc2ccc(Br)cc21	-4.81%
CCc1nc2c(OCCOc3ccccc3)cccn2c1N(C)C(=O)c1ccccc1F	-3.16%
Cc1csc2nc(CSc3ncn[nH]3)cc(=O)n12	-4.64%
Cc1cc2c(o1)CC(C)(C)CC2NS(=O)(=O)CCc1ccccc1 (stereo not given)	-12.8%
C=CCn1c(SCC(=O)c2cc(C)n(CCOC)c2C)nc2scc(-c3ccccc3)c2c1=O	1.74%
CSc1cccc(NC(=O)NCCNc2cc(-n3ccnc3C)nc(C)n2)c1	-12.2%

SMILES	inhibition
COc1ccc(C(=O)N2CCCC3(CC2)CNC(=O)O3)cc1N1CCOCC1 (stereo not given)	-11.6%
O=C(Cc1ccc2c(c1)CCC2)Nc1nn2cnnc2s1	-17.7%
CC1CCCC(NC(=O)c2cc(S(=O)(=O)N3CCCC3)c[nH]2)C1C (stereo not given)	-4.23%
O=C(NNc1nc2c(Cl)cccc2s1)c1cc(=O)c2ccccc2o1	4.02%
c1ccc(Oc2cccc(-c3ccc4nnc(-c5ccc6nccnc6c5)n4c3)c2)cc1	-8.11%
Cc1[nH]c2c(c1C(=O)NCCOc1ccccc1F)C(=O)CCC2	-9.39%
Cc1cnc(C(=O)N2CC(c3ccncc3)C2)cn1	-13.8%
N#Cc1ccc(-c2csc(NC(=O)c3cc([N+](=O)[O-])ccc3Cl)n2)cc1	-5.77%
COc1ccc2[nH]c3c(c2c1)CCN(C(=O)COCc1ccccc1)C3COCc1ccccc1 (stereo not given)	-10.3%
c1cc(C2CCN(C3CCC4(CCNCC4)CC3)CC2)ccn1	-9.51%
CCn1c(SCc2ccccc2OC(F)F)nnc1-c1c2c(nc3ccccc13)CCC2	-4.53%
N#CC1C(=N)Oc2c(c(=O)oc3ccccc23)C12C(=O)Nc1ccc(Br)cc12 (stereo not given)	-4.42%
CC(O)CNC(c1nc(-c2ccc(Br)cc2)no1)C(C)C (stereo not given)	-3.51%
O=C(NC1CCN(c2ccccc2C(=O)NCc2ccc3c(c2)OCO3)CC1)c1ccccc1Cl	-4.1%
COCCCN1COc2ccc3c(=O)c(Oc4ccc(OC)cc4)coc3c2C1	-1.41%
CCOC(=O)C1=C(C)N=c2s/c(=C\c3ccc(Cl)c(Cl)c3)c(=O)n2C1c1cccs1 (stereo not given)	-4.71%
Cc1ccccc1N1CCn2c1nc1c2c(=O)n(CCN2CCOCC2)c(=O)n1C	-8.88%
O=C1NC2(CCN(C(=O)COc3ccccc3)CC2)Nc2ccc(Cl)c(Cl)c21	-6.89%
CC(C)N(C(=O)CN1CCN(C(=O)c2cn(C)cc3c(=O)n(-c4ccccc4)nc2-3)CC1)C(C)C	-8.86%
CCc1nc2c(OCCOc3ccc(F)cc3)cccn2c1N(C)C(=O)c1ccncc1	-2.55%
CCn1cc(-c2cc(NCc3ccccn3)nc3[nH]ccc23)c(C)n1	-9.58%
COc1cc(CN(C)C(=O)c2c(C)noc2-c2ccccc2Cl)cc(OC)c1OC	2.4%

SMILES	inhibition
Cc1nnc(SCC(=O)Nc2cccc(Cl)c2)c2c1cnn2-c1ccc(F)cc1	-13.2%
O=C(CCC1CCN(C23CC4CC(CC(C4)C2)C3)CC1)Nc1ccccc1Cl	-11%
CC(C)(C)c1cc(=O)n2[nH]cc(-c3ccccc3Cl)c2n1	-1.72%
Cc1ccc(S(=O)(=O)N(Cc2ccco2)Cc2nccn2Cc2ccc(C(F)(F)F)cc2)cc1	-8.05%
O=C(Nc1nnc(C23CC4CC(CC(C4)C2)C3)s1)C12CC3CC(CC(C3)C1)C2	-5.12%
COc1cc([N+](=O)[O-])cc2sc(NC(=O)C(C)C)nc12	-2.21%
COc1ccc(S(=O)(=O)N(CC(=O)N2CCc3sccc3C2c2ccccc2C)C(C)C)cc1 (stereo not given)	-2.82%
O=C(Cn1nnc(-c2ccccc2)n1)Nc1c(F)cccc1F	4.62%
O=C1OC(C[N+](=O)[O-])C(Cl)=C1Oc1ccccc1 (stereo not given)	22.9%
Cc1ccccc1OCC(=O)N(CCn1cccn1)c1nc2ccccc2s1	3%
COc1cc(/C=C2/C(=O)N(c3ccc(Cl)c(Cl)c3)N=C2C)ccc1O	27.3%
COc1cc2c(cc1OC)C(CNC(=O)NC(C)(C)C)N(Cc1ccc(F)cc1)CC2 (stereo not given)	-7.88%
CC(C)(C)c1cc2nc(-c3ccccc3F)cc(C(=O)NC3CC3)n2n1	-7.68%
COc1ccc(C2NC(=O)N(C)C3=C2C(=O)N(Cc2ccc(F)cc2)C3)cc1 (stereo not given)	-4.51%
CCCOc1nn(CCC)cc1C(=O)Nc1nccs1	-6.36%
COCCN1C(=O)C(c2c(C(C)C)[nH]n(-c3ccc(Cl)c(Cl)c3)c2=O)=C([n+]2ccccc2)C1=O	-8.94%
COCc1nnc2sc(Cc3ccc4c(c3)CCCC4)nn12	79.1% (active)
Cc1ccc(C)c(CN2CCN(c3nc4c(c(=O)[nH]c(=O)n4C)n3CCC(C)C)CC2)c1	-1.17%
O=C(Cc1ccccc1)N1CC(=O)N(Cc2ccco2)CC(O)C1 (stereo not given)	-3.15%
